Test systems include DU-145 prostate; K-562 leukemia; MALME-3M melanoma; MDA-MB-231 breast; RXF 393 renal; SF-268 CNS; SF-295 CNS; SF-539 CNS; UACC-257 melanoma; M14 melanoma; HCT-15 colon; HT29 colon; SNB-75 CNS; SNB-19 CNS; U251 CNS; PC-3 prostate; SK-MEL-5 melanoma; UACC-62 melanoma; LOX IMVI melanoma; SK-MEL-28 melanoma.
Common to all, as to assay: NCI-60 one-dose screen, 48 h (100 = growth as untreated, 0 = no growth, -100 = all killed)
Holding throughout (details): 10 µM unless noted

Data on 8 compounds can be found in PubChem BioAssay (NCI).

SMILES strings stand for the structures. About 83,000 compounds went through this panel and 20% of them were active in at least one assay; those are over-represented in the sample as a whole.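 Assay: single dose, 48 h. Readout: percent growth (0 = no net growth; negative = cell death). Active: <10.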 Values without a mark were called inactive. Activity calls are given as the source filed them.

Take `CCOC(=O)C1OC2(CCCC2)OC1C(=O)OCC` (stereo not given): the growth with DU-145 prostate was 125%; in the test on K-562 leukemia it was 112%; in the test on MALME-3M melanoma, 107%; with MDA-MB-231 breast, 95.7%; with RXF 393 renal it was 104%; with SF-268 CNS, 114%. Besides, the growth is 126% in the test on SF-295 CNS; 114% with SF-539 CNS; 97.7% with UACC-257 melanoma; 105% with M14 melanoma; 106% in the test on HCT-15 colon; 99.2% in the test with HT29 colon. Also, the growth with SNB-75 CNS was 104%; in the test with SNB-19 CNS, 99.3%; in the test on U251 CNS it was 109%; in the test on PC-3 prostate, 97.6%; in the test on SK-MEL-5 melanoma it was 101%; in the test on UACC-62 melanoma it was 96.7%. In addition, the values for the growth with LOX IMVI melanoma and with SK-MEL-28 melanoma were 102% and 122%, respectively.
For `Oc1ccc(-c2nc3ccccc3s2)cc1CN(Cc1ccccn1)Cc1ccccn1`, the growth with DU-145 prostate was 24.2%; with K-562 leukemia, 11.8%; with MALME-3M melanoma, 8.24% (active); in the test on MDA-MB-231 breast, 25.3%; in the test on RXF 393 renal, 40.5%; in the test with SF-268 CNS it was 17.7%. The growth is 13.5% in the test with SF-295 CNS; 3.91% (active) with SF-539 CNS; -0.146% (active) with UACC-257 melanoma; -29.7% (active) with M14 melanoma; 15.2% in the test with HCT-15 colon; 25.7% with HT29 colon. In addition, the growth was 38.7% with SNB-75 CNS; 20.5% in the test on SNB-19 CNS; 8.51% (active) with U251 CNS; 30.3% in the test with PC-3 prostate; -67.4% (active) in the test with SK-MEL-5 melanoma; 8.93% (active) with UACC-62 melanoma. The growth was 2.31% (active) with LOX IMVI melanoma and 33.1% with SK-MEL-28 melanoma.
With `C=C1C(=O)O[C@H]2[C@H]1CC/C(COC(=O)NCc1ccc(Cn3c(=O)sn(CCCl)c3=O)cc1)=C\CC[C@@]1(C)O[C@@H]21`, the growth in the test on DU-145 prostate was 36.9%; in the test with K-562 leukemia it was -13% (active); in the test with MALME-3M melanoma, -28.3% (active); in the test on MDA-MB-231 breast, 73.5%; with RXF 393 renal, 5.98% (active); in the test with SF-268 CNS it was 85.2%. In addition, the growth was 107% in the test with SF-295 CNS; 83.1% with SF-539 CNS; 49.8% in the test on UACC-257 melanoma; 29.5% with M14 melanoma; 27.6% in the test with HCT-15 colon; 15.1% with HT29 colon. Moreover, the growth in the test with SNB-75 CNS is 85.5%; in the test with SNB-19 CNS, 99%; in the test with U251 CNS, 78.7%; in the test on PC-3 prostate, 78.7%; in the test on SK-MEL-5 melanoma, 81.7%; with UACC-62 melanoma, 69.5%. In addition, the growth in the test with LOX IMVI melanoma was 60.8%; in the test with SK-MEL-28 melanoma, 64.3%.
`S=C(Cc1ccccc1)N1CCN(c2ccccc2Cl)CC1`: the growth with DU-145 prostate is 102%; with K-562 leukemia, 89.8%; in the test with MALME-3M melanoma, 95.2%; with MDA-MB-231 breast, 100%; with RXF 393 renal, 117%; in the test with SF-268 CNS it was 95.2%. Also, the growth with SF-295 CNS is 90.7%; in the test on SF-539 CNS it was 105%; in the test with UACC-257 melanoma, 110%; with M14 melanoma, 99.1%; with HCT-15 colon, 106%; with HT29 colon, 100%. In addition, the growth in the test on SNB-75 CNS was 96.8%; in the test on SNB-19 CNS, 116%; in the test with U251 CNS, 99.2%; in the test on PC-3 prostate it was 86.6%; in the test on SK-MEL-5 melanoma, 90.9%; with UACC-62 melanoma it was 86.2%. Moreover, the growth is 105% with LOX IMVI melanoma and 119% with SK-MEL-28 melanoma.
For `O=C(Nc1ccc([N+](=O)[O-])cc1)c1cc2ccccc2cc1O`, the growth in the test on DU-145 prostate is 103%; with K-562 leukemia, 0.836% (active); in the test on MALME-3M melanoma, -21.5% (active); in the test on MDA-MB-231 breast it was -35.5% (active); in the test with RXF 393 renal it was -10.4% (active); in the test with SF-268 CNS, 92.5%. The growth with SF-295 CNS is -20.6% (active); with SF-539 CNS, 2.51% (active); in the test on UACC-257 melanoma, -33.3% (active); in the test with M14 melanoma, -11.4% (active); in the test with HCT-15 colon, 0.0174% (active); with HT29 colon, 24.4%. The growth was -6.38% (active) in the test on SNB-75 CNS; 23.7% with SNB-19 CNS; 2.66% (active) with U251 CNS; -11.2% (active) with PC-3 prostate; -86.8% (active) in the test on SK-MEL-5 melanoma; -28.8% (active) with UACC-62 melanoma. Moreover, the growth in the test on LOX IMVI melanoma is -1.01% (active); in the test on SK-MEL-28 melanoma, 7.4% (active).
For `CCOC(=O)N1C2CCC(C2)N1C(=O)OCC`, the growth in the test with DU-145 prostate is 104%; in the test on K-562 leukemia it was 94.6%; in the test on MALME-3M melanoma, 104%; in the test with MDA-MB-231 breast, 115%; in the test on RXF 393 renal, 106%; with SF-268 CNS, 97%. Besides, the growth with SF-295 CNS is 106%; in the test on SF-539 CNS, 132%; with UACC-257 melanoma, 107%; with M14 melanoma, 108%; with HCT-15 colon, 106%; with HT29 colon, 107%. Further, the growth in the test on SNB-75 CNS is 71.6%; in the test on SNB-19 CNS, 100%; with U251 CNS, 99.1%; with PC-3 prostate, 105%; with SK-MEL-5 melanoma, 104%; with UACC-62 melanoma, 98.2%. Besides, the growth is 99.7% in the test with LOX IMVI melanoma and 97.4% in the test with SK-MEL-28 melanoma.
As for `COc1cc(C2CC(c3cccc(Nc4ccnc5cc(Cl)ccc45)c3)=NN2C=O)cc(OC)c1OC` (stereo not given), the growth was -2.32% (active) with DU-145 prostate; 19.4% with K-562 leukemia; -5.46% (active) in the test on MALME-3M melanoma; 6.76% (active) in the test on MDA-MB-231 breast; -25.1% (active) with RXF 393 renal; 25.3% in the test with SF-268 CNS. In addition, the growth in the test with SF-295 CNS is -11.6% (active); in the test with SF-539 CNS, -26.3% (active); in the test with UACC-257 melanoma it was 37.6%; in the test with M14 melanoma, -26.7% (active); in the test on HCT-15 colon it was 27.6%; in the test with HT29 colon, -54.3% (active). For the same compound, the growth with SNB-75 CNS is -26.9% (active); in the test on SNB-19 CNS it was 36.9%; with U251 CNS, 21.5%; in the test on PC-3 prostate it was 16.7%; with SK-MEL-5 melanoma it was 4.37% (active); in the test with UACC-62 melanoma, -35% (active). For the same compound, the values for the growth with LOX IMVI melanoma and in the test on SK-MEL-28 melanoma were 19.9% and 7.27% (active), respectively.
Turning to `CC(=O)O[C@H]1CC[C@]2(C)[C@H]3CC=C4[C@@H]5CC(C)(C)CC[C@]5(C(=O)OCC(COC(=O)C(Cl)Cl)(COC(=O)C(Cl)Cl)NC(=O)C(Cl)Cl)CC[C@@]4(C)[C@]3(C)CC[C@H]2C1(C)C`, the growth in the test with DU-145 prostate was 62.2%; with K-562 leukemia it was 38.8%; in the test with MALME-3M melanoma, 83.1%; with MDA-MB-231 breast, 82.9%; with RXF 393 renal it was 74.7%; in the test on SF-268 CNS it was 56.1%. The growth in the test on SF-295 CNS is 80.4%; with SF-539 CNS, 86.8%; with UACC-257 melanoma it was 42.5%; in the test on M14 melanoma, 67.2%; with HCT-15 colon it was 46.7%; with HT29 colon, 8.55% (active). Further, the growth in the test on SNB-75 CNS was 85.9%; in the test on SNB-19 CNS, 90.4%; with U251 CNS, 45.1%; in the test with PC-3 prostate, 22.7%; with SK-MEL-5 melanoma, 71.9%; in the test with UACC-62 melanoma it was 84.4%. Besides, the growth was 65.9% with LOX IMVI melanoma and 87.3% in the test on SK-MEL-28 melanoma.
